Screens: PubChem BioAssay, National Center for Advancing Translational Sciences (NCATS)
Most compounds without a hit are left out; they make up all but 9.9% or so of the library.
SW480 rereplic = DNA re-replication induction in SW480 cells; SW480 DNA re-replication, Hoechst DNA content imaging, 48 h; Potency, µM (titrated, usually from 46.1 µM), usual class: activators; actives 1.8% (n = 340,000); AID 624297; further: nearly all actives have a fitted effect of over 55% in size
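Image-based DNA-content assay: after two days of treatment, nuclei were labelled with the DNA dye Hoechst and imaged, and hits were compounds raising the count of nuclei showing high fluorescence intensity.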
IL-1B inflam inh = inhibitors of inflammasome signaling (IL-1 beta secretion). THP-1 LPS/ATP IL-1B secretion, AlphaLISA, 16 h; active compounds read low. actives 4.7% (n = 360,000). activity change, % at 57.5 µM; in the data active means activity change below about -50%; inconclusive means mostly about -30% to -49%
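THP-1 cells pretreated 1 hr with compounds (up to 57.5 uM final), then stimulated with LPS (250 ng/mL final) plus ATP (1.25 mM final); secreted IL-1B measured by AlphaLISA after 16 hr, decreased signal indicating inhibition.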
MCF10A rerep = induces DNA re-replication in MCF 10a normal breast cells | MCF 10A DNA re-replication, Hoechst nuclear intensity, 48 h | Potency, µM (top dose mostly 46.1 µM), actives largely listed as activators | actives 2.9% (n = 350,000) | AID 624296; further: nearly all actives have a fitted effect of over 50% in size
KB-V1 MDR tox = KB-V1 MDR subline cytotoxicity; AID 1347076; KB-V1 MDR cells viability, CellTiter-Glo, 72 h; actives 3.4% (n = 400,000); Potency, µM (top dose mostly 46.1 µM), actives largely listed as cytotoxic; further: nearly all actives have a fitted effect of over 60% in size
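Readout: CellTiter-Glo luminescence, 10 min after addition. Cells: KB-V1 MDR subline, 72 h at 37 degrees C with compound. Analysis: corrected, normalized data fitted to concentration-effect curves.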
KB-3-1 cytotox = kills parental KB-3-1 adenocarcinoma cells | KB-3-1 viability, CellTiter-Glo ATP luminescence, 72 h | actives 1.4% (n = 400,000) | Potency, µM (top dose mostly 46.1 µM), hits mostly cytotoxic; further: nearly all actives have a fitted effect of over 60% in size
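Cytotoxicity measured as CellTiter-Glo luminescence after 72 h at 37 C. Compound titrations were pinned onto drug-naive KB-3-1 parental adenocarcinoma cells grown in DMEM with 10% FBS, and normalized data fitted to concentration-response curves.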
Numbers stand for hits; i = inactive; ? = inconclusive; nt = not tested or not shown. Unless noted, the call rests on the fitted dose curve; in most records, active means well fitted curve in the direction sought with a large enough effect; inconclusive means small, poorly fitted or top-dose-only effect, or another doubt; inactive means no such curve, though single readings can be large; an effect the other way counts as inactive or inconclusive.

SMILES	SW480 rereplic	IL-1B inflam inh	MCF10A rerep	KB-V1 MDR tox	KB-3-1 cytotox
O=C(O)CSc1c(-c2ccccc2)c2cc(Cl)ccc2[nH]c1=O	i	i	i	i	i
Cc1cccn2c(=O)c3cc(C(=O)NCc4ccccc4)c(=N)n(CCCN4CCOCC4)c3nc12	5.17µM	i	i	i	?
O=C(COC(=O)c1ccc(Cl)c(Cl)c1)Nc1cccnc1Cl	i	i	i	i	i
O=C1C(=Cc2ccco2)CCCC1=Cc1ccco1	?	i	?	i	i
COc1cc(CNC(=O)c2ccc3nc(Cc4ccccc4)oc3c2)cc(OC)c1OC	nt	nt	nt	i	26µM
CSc1nc(SC(C)C(=O)O)c2c3c(sc2n1)COC(C)(C)C3 (stereo not given)	i	i	i	i	i
CN1/C(=C\C(=O)c2ccco2)C(C)(C)c2ccccc21	23µM	?	?	?	21µM
O=S(=O)(c1cccc(F)c1)N1CCC(c2nc3ccccc3s2)CC1	nt	nt	nt	i	i
CCN(CC)c1ccc(N=Cc2cc(Br)ccc2O)cc1	10µM	i	?	i	?
CC(=O)Cc1nsc(NC(=O)c2ccc(-c3cc(C(F)(F)F)ccc3Cl)o2)n1	?	i	3.26µM	i	i
O=C(O)c1ccc(-n2ccnc2)c([N+](=O)[O-])c1	i	i	i	?	i
CCN1CCN(S(=O)(=O)c2ccc(Cl)c(C(=O)N(C)CCOc3ccc(Cl)cc3)c2)CC1	?	i	?	?	i
CCOC(=O)C1CCN(C(=O)c2sc3nc(-c4ccc(F)cc4)cn3c2C)CC1	i	i	i	23µM	i
O=C(Oc1c(CN2CCOCC2)cc(Cl)c2cccnc12)c1ccc(F)cc1	?	i	3.3µM	3.3µM	5.8µM
CCCCC[C@@H](C)N1C[C@@H](COCc2ccccc2)Oc2cc(N3CC[C@H](O)C3)ccc2S1(=O)=O	nt	i	nt	i	?
c1coc(CNc2nc3ccccc3n2CCN2CCOCC2)c1	i	i	i	?	i
Cc1cc(C)cc(N(CCC#N)C(=O)COC(=O)CCc2c[nH]c3ccccc23)c1	i	i	i	21µM	i
O=S(=O)(NCCc1nnc2ccc(SCc3cccc(Cl)c3)nn12)c1ccccc1	nt	nt	nt	i	i
CCCCOC(=O)c1ccc(NC(=O)c2ccoc2C)cc1	i	i	?	10µM	i
Cc1c(O)c2c(c(C(=O)/C=C/c3ccccc3)c1O)OC(C)(C)C=C2	nt	nt	nt	i	i
CCN1CCN(S(=O)(=O)c2ccc(Cl)c(C(=O)NC3CC3)c2)CC1	i	i	i	i	i
O=C(OC(c1ccc(NS(=O)(=O)c2ccccc2)cc1)(C(F)(F)F)C(F)(F)F)c1ccccc1	?	i	18µM	i	?
CCCCn1c2ccc(F)cc2c2nnc(NN)nc21	?	i	0.651µM	i	i
Cc1ccc(-c2nc(CS(=O)(=O)CC(=O)Nc3cc(F)ccc3F)c(C)o2)cc1	i	i	i	i	i
CCSc1nc2ccccc2n1C(=O)/C=C\c1ccc(OC)c(OC)c1	8.2µM	-96.6	4.11µM	?	?
SMILES	SW480 rereplic	IL-1B inflam inh	MCF10A rerep	KB-V1 MDR tox	KB-3-1 cytotox
Cc1ccc2oc(=O)c3cnn(CC(=O)N4CCN(c5ccc(F)cc5)CC4)c3c2c1	nt	nt	nt	i	i
CC1=CC(=C(c2ccc(N)cc2)c2ccc(N)cc2)C=CC1=N	i	nt	i	?	2.3µM
Cc1[nH]n(-c2ccc([N+](=O)[O-])cc2)c(=O)c1C=NCCN1CCN(C(=O)c2cccc(F)c2)CC1	i	i	i	16.4µM	i
CN(C(=O)COC(=O)c1cc2c(s1)CCCCC2)C1CCS(=O)(=O)C1 (stereo not given)	i	i	i	i	i
COc1ccc(Nc2ncnc3scc(-c4ccc(OC)cc4)c23)cc1	15µM	i	5.2µM	3.3µM	4.1µM
O=C(Nc1ccccc1N1CCN(C(=O)c2ccc(Cl)cc2)CC1)c1cccc(F)c1	i	-55	i	i	i
CCCn1c(SCC(=O)N(C)C2CCS(=O)(=O)C2)nc2sc3c(c2c1=O)CCC3 (stereo not given)	18.4µM	i	i	23.1µM	i
Cc1cc(=O)[nH]c2ccccc12	i	i	i	?	i
O=C(OCc1nnc(-c2cccs2)o1)C1=NN(c2ccccc2)C(=O)CC1	i	i	i	i	i
CCc1cc(-c2cnnn2Cc2ccc3ccccc3c2)ccc1-c1cn(CC(C)C)nn1	nt	i	nt	?	?
COc1ccc(C(=O)/C=C/c2cc(OC)c(O)c(OC)c2)c(F)c1	i	-100	?	?	?
CCOC(=O)c1c(NC(NC(=O)C(C)C)C(Cl)(Cl)Cl)sc2c1CCC2 (stereo not given)	?	i	23µM	23µM	?
Cc1cc(OCCCCNC(C)C)cc(C(C)C)c1	?	i	?	21µM	i
CCN(CC(=O)Nc1c(F)cccc1F)C(=O)CN(C)S(=O)(=O)c1ccc(F)cc1	i	i	i	21µM	i
CNc1nc(NCCOc2ccccc2Cl)c2sccc2n1	nt	?	nt	?	i
COc1ccc(OC)c(/C=C/C(=O)N2CCN(S(=O)(=O)c3ccc(C)cc3C)CC2)c1	i	i	i	3.7µM	?
Cc1ccc(CNC(=O)c2sc3nc4c(c(C(F)(F)F)c3c2N)CCC4)cc1	i	i	i	?	i
CCCS(=O)(=O)c1c(S(=O)(=O)CCC)c2cc(CC)ccn2c1C(=O)c1ccc(OC)cc1	nt	nt	nt	i	i
NCCCC[C@H]1CN=C(N)N1CCc1cccc2ccccc12	i	i	i	i	i
Cc1csc(NC(=O)c2ccc(Cn3nc(C)c(Br)c3C)o2)n1	i	-73	?	2.6µM	?
CCC(C)Sc1cc(-c2nc3cc(C)ccn3c2NC2CCCCC2)ccc1OC (stereo not given)	?	-81	?	21µM	?
CN(C)c1cccc(F)c1C(=O)NC(=O)Nc1ccc(Cl)cc1	?	i	10.3µM	1.84µM	3.66µM
Cc1ccc2[nH]c(=O)c3cc(C(=O)NCCc4ccc(Cl)cc4)sc3c2c1	nt	nt	nt	i	i
O=C(Nc1ccccc1N1CCCCC1)c1ccc(-c2cccc(Cl)c2)o1	i	i	16.4µM	i	i
O=C(O)c1ccc2c(c1)C1C=CCC1C(c1cc3c(cc1Br)OCO3)N2 (stereo not given)	i	i	?	i	i
COc1ccccc1CNC(=O)c1ccc2c(c1)nnn2C1CCCC1	nt	nt	nt	i	i
CCOc1ccc(/C=C/C(=O)c2cc(Br)ccc(=O)c2O)cc1	?	?	9.2µM	10µM	?
Cn1cc(C(=O)N/N=C/c2cccc([N+](=O)[O-])c2)c2ccccc21	?	nt	i	i	i
Cc1ccc2c(c1)c1c(n2CC(O)CNC(CO)(CO)CO)CCCC1 (stereo not given)	i	i	i	i	i
CC1(O)CC(c2ccc(Cl)cc2)=NN1C(=O)c1ccc(Cl)cc1 (stereo not given)	?	i	11.6µM	?	i
